Screens as filed in PubChem.
CYP2C9 activ – increases human cytochrome P450 2C9 activity; hit rate 1.4% among 96,000; P11712; activation factor at 5 µM; recombinant CYP2C9, luciferin-H conversion, luminescence; hits give high values; factor 1 = untreated enzyme, 0 = blocked;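 active = activation factor of 2 or more for CYP2C9 at a 5 µM dose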;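 note: 0 = sulfaphenazole-blocked wells and 1 = vehicle-only wells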
Target sequence (P11712 whole entry, looked up): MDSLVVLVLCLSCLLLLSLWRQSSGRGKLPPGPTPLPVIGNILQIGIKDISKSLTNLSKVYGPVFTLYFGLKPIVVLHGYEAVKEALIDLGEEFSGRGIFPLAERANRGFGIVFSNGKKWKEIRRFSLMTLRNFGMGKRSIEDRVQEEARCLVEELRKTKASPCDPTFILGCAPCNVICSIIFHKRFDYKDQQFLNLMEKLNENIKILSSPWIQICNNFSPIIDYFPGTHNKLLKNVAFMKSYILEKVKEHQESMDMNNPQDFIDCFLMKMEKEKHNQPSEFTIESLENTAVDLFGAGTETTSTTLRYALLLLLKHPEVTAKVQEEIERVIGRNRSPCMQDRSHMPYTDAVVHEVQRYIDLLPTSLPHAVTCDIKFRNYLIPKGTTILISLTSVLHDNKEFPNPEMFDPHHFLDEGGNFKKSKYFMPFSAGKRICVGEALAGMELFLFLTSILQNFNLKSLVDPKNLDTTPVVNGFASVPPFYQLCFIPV
CYP2C9 inhib – inhibitors of human CYP2C9; P11712; CYP2C9 Supersomes, luciferin-H conversion, luminescence; inhibition, % at 5 µM; hit rate 20% among 96,000; AID 777;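 active = blocking of liver enzyme CYP2C9 beyond about 50% at 5 µM, limit read from the data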
MRP reversal – reverses drug resistance mediated by MRP; H69AR cells + 2 uM doxorubicin, CellTiter-Glo, 72 h; differential viability (reversal), % at 10 µM; hit rate 0.04% among 85,000; AID 602;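 active = viability drop by adding the cancer drug above about 55%, with treated viability meeting a 40% cutoff, limit read from the data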;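 note: viability without doxorubicin minus viability with 2 µM doxorubicin for each compound; larger differential means the compound sensitizes cells more to doxorubicin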
MRP1 act – activates MRP-1. H69AR cells + doxorubicin, viability rescue, CellTiter-Glo. viability increase, % at 10 µM. hit rate 0.61% among 140,000;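 active = viability gain under doxorubicin at or above a set limit, the compound median plus 3 SD, cut at about 4.7% in these data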;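 note: MRP-1 overexpressing cells given doxorubicin 25 µM after compound pretreatment; 18-22 h compound pretreatment then 72 h with doxorubicin before readout; 0% = doxorubicin-only wells and 100% = vehicle-treated cells without doxorubicin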
CYP2C19 activ – cytochrome P450 2C19 (human) activation; P33261; recombinant CYP2C19, luciferin-H EGE luminescence; hits give high values; 0 = fully inhibited enzyme, 1 = untreated enzyme; activation factor at 5 µM; 96,000 tested, under 10 active; AID 1025;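 active = activation factor of at least 2 at 5 µM in the primary screen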;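 note: 0 = wells with 2.5 mM tranylcypromine and 1 = vehicle-only wells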
CYP2C19 inh – inhibitors of human CYP2C19; P33261; CYP2C19 Supersomes, luciferin-H EGE luminescence, 30 min; inhibition, % at 5 µM; hit rate 21% among 96,000; AID 778;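 active = CYP2C19 inhibition above a set limit at 5 µM in the primary screen, cut at about 50% in these data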;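 note: plate controls were negative control wells for no effect and 2.5 mM tranylcypromine positive control for full effect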
* = called active by the depositor; x = not tested or not shown. A selection: hits, their analogues and other compounds. The true share with any hit is near 21%.

SMILES | CYP2C9 activ | CYP2C9 inhib | MRP reversal | MRP1 act | CYP2C19 activ | CYP2C19 inh
CCSc1nccc(-c2nn(-c3ccc(C)cc3)ccc2=O)n1 | 0.4 | 63* | -60 | -2 | 0.5 | 46
COc1ccc(CCN(C(=O)C(F)(F)F)C(C(=O)NC2CCCCC2)c2ccc(C)s2)cc1OC (stereo unspecified) | 0.6 | 36 | x | 0 | 1 | 0
O=C(CSc1ccccc1)Nc1nnc(COc2ccc(Cl)cc2)s1 | x | x | x | 7.1* | x | x
COc1ccccc1CNC(=O)CCN1C(=O)COc2ccc(C)cc21 | 0.9 | 10 | -10 | -2 | 0.4 | 62*
O=C(Cc1cccc2ccccc12)N1CCCc2ccccc21 | 2.3* | -132 | 19 | -4 | 0.6 | 43
O=C(CC1CCCC1)NCCc1cn2ccccc2n1 | 0.8 | 21 | -8 | -3 | 0.3 | 68*
COc1ccc(N2Cc3cccc(C(=O)N4CCOCC4)c3C2=O)cc1 | 0.9 | 8 | 7 | -3 | 1.1 | -5
c1ccc(Cn2c(CN3CCCC3)nc3ccccc32)cc1 | 0.9 | 8 | 5 | -3 | 0.4 | 58*
COC(=O)CC1SC(=O)NC1=Nc1ccc(O)cc1 (stereo unspecified) | 1 | 1 | -3 | -2 | 0.8 | 19
CN(Cc1ccccc1)C(=O)c1cc(-c2ccc(Br)cc2)on1 | x | x | 11 | 1 | x | x
Cc1nc2c(C(=O)NCc3ccccc3)c[nH]n2c(=O)c1Cl | 0.5 | 53* | x | -1 | 1.1 | -10
COc1cc(OC)c(OC)cc1/C=N/NC(=S)NCC1CCCO1 (stereo unspecified) | 0.3 | 65* | x | -1 | 1 | 5
O=C(CCl)N(c1ccccc1)C1CCS(=O)(=O)C1 (stereo unspecified) | x | x | x | -6 | x | x
Cc1cccc(N2CCN(C(=O)c3cccc(N4C(=O)C5CC=CC(C)C5C4=O)c3)CC2)c1C (stereo unspecified) | 0.4 | 59* | 8 | -1 | 0.7 | 28
Cc1cc(C)n(S(=O)(=O)c2cccc(Cl)c2Cl)n1 | 0.7 | 26 | -6 | x | 0.5 | 54*
COc1ccc(OC)c(C(C)NC(=O)c2ccco2)c1 (stereo unspecified) | 0.3 | 66* | -16 | -4 | 0.2 | 82*
CC1(C)CC(=O)/C(=C(/O)Cc2ccccc2)C(=NCCc2ccccc2)C1 | x | x | x | -1 | x | x
Cc1ccc(-c2nn(CC(=O)NCC3CCCO3)c(=O)c3ccccc23)cc1 (stereo unspecified) | 0.8 | 16 | 1 | -1 | 0.9 | 8
Cc1ccc(N2C(=O)CSC2c2cccs2)cc1 (stereo unspecified) | 0.8 | 18 | 4 | 0 | 0.2 | 77*
O=C(O)COc1ccc2c3c(c(=O)oc2c1)CCC3 | 1 | 4 | 11 | 0 | 1 | -2
COC(=O)c1ccc(CSc2nc3ccccc3[nH]2)o1 | 0.6 | 36 | 10 | -2 | 0.2 | 81*
CSc1nc(C)cc(SCC(=O)N/N=C/c2ccccc2)n1 | x | x | x | 2 | x | x
COc1ccc(C2CC(c3ccc(Br)cc3)Nc3nc(N)nn32)cc1 (stereo unspecified) | 0.5 | 51* | 12 | 1 | 0.8 | 22
CN(CC(=O)NCc1cccs1)S(=O)(=O)c1cccc2cccnc12 | 2.4* | -138 | 17 | -3 | 0.8 | 22
CC(=O)c1c(C)[nH]c(C(=O)OCC(=O)N2CC(=O)Nc3ccccc32)c1C | x | x | x | -3 | x | x
SMILES | CYP2C9 activ | CYP2C9 inhib | MRP reversal | MRP1 act | CYP2C19 activ | CYP2C19 inh
CCn1ncc2c(OCc3ccc(C#N)cc3)cc(C)nc21 | 0.4 | 63* | -8 | 0 | 0.4 | 64*
O=C(Nc1nc(-c2cccs2)cs1)c1ccc(Cl)cc1 | 0.7 | 27 | 4 | -4 | 1.2 | -21
CSc1ccc(CNc2ccccn2)cc1 | 0.9 | 14 | 6 | 1 | 0.4 | 63*
COC(=O)C1=C(C)N=C2SC(C#N)=C(N)N2C1c1cc(OC)c(OC)c(OC)c1 (stereo unspecified) | 0.1 | 93* | x | -3 | 0.1 | 87*
CCC(C)n1ncn(-c2ccc(N3CCN(c4ccc(OCC5COC(Cn6cncn6)(c6ccc(Cl)cc6Cl)O5)cc4)CC3)cc2)c1=O (stereo unspecified) | x | x | -14 | x | x | x
O=C1CN(C(=O)CCCc2c[nH]c3ccccc23)c2ccccc2N1 | 0.9 | 7 | 9 | -2 | 0.5 | 50*
O=C(c1csc2c1CCCC2)N1CCCCC1 | 1.4 | -38 | 2 | -2 | 0.5 | 52*
CCCCn1c(N)c(NCC(C)C)c(=O)[nH]c1=O | x | x | x | -1 | x | x
CCOC(=O)CN(C(=O)CSc1nnc2c(n1)[nH]c1c(C)cc(C)cc12)c1ccccc1 | 1 | 4 | x | -1 | 0.9 | 8
COC(=O)c1sccc1NC(=O)c1c(C)c(-c2cccc(Cl)c2)nc2ccccc12 | x | x | x | 0 | x | x
COc1ccc(CONS(=O)(=O)c2ccc(NC(C)=O)cc2)cc1Cl | 1 | -4 | x | 0 | 0.5 | 53*
C/C=C(\C)CN1CCN(c2cc(C)ccc2C)CC1 | 0.5 | 55* | -25 | -3 | 0.2 | 82*
CCc1ccccc1N1CCN(S(=O)(=O)c2ccc(F)c(C)c2)CC1 | 0.1 | 90* | 10 | 3 | 0.1 | 90*
Cc1ccc(S(=O)(=O)c2cnc(-c3ccccc3)nc2Oc2ccccc2)cc1 | 0.9 | 6 | x | -2 | 1 | 2
CCOc1ncccc1C(=O)NCc1ccc(C)cc1 | x | x | x | 0 | x | x
Cn1c(C(O)c2ccc(Cl)cc2)nc(Cl)c1Cl (stereo unspecified) | 0.9 | 15 | 12 | 0 | 0.1 | 91*
O=C(CCn1c(=O)oc2ccccc21)NCCN1CCc2ccccc2C1 | 1.1 | -10 | 2 | -1 | 1.2 | -15
Nc1nc2c3ccccc3nc(C3CC3)n2n1 | 0.9 | 8 | 5 | -2 | 0.7 | 34
C#CCNc1cc(C)nc2ncnn12 | 1 | 0 | 4 | -1 | 1.1 | -7
CC(C)c1nnc(NC(=O)CC(=O)Nc2ccccc2C(=O)O)s1 | 0.9 | 9 | 14 | -1 | 0.8 | 15
CC(NC(=O)c1ccco1)C(c1cccs1)N1CCOCC1 (stereo unspecified) | 0.7 | 33 | x | 0 | 0.4 | 64*
COc1ccc(C(=O)Nn2c(SCC(=O)c3ccc(Cl)cc3)nc3ccccc3c2=O)cc1 | 0.2 | 82* | -1 | -1 | 0.8 | 25
CCCCC(=O)Nc1ccc2oc(-c3ccncc3)nc2c1 | 0.4 | 63* | 2 | -1 | 0.4 | 58*
O=C1OC(c2ccco2)=N/C1=C\c1ccc(-c2cccc(C(F)(F)F)c2)o1 | x | x | x | -2 | x | x
O=C(Cn1cnc2c(nnn2Cc2ccc(F)cc2)c1=O)N1CCN(c2ccccc2)CC1 | 1.3 | -33 | 0 | 2 | 0.9 | 11
